sEH act: soluble epoxide hydrolase activators, primary screen, biochemical, human sEH; purified human sEH enzymatic activity, activator screen; activation, % at 2 µM; 91,000 compounds, 0.04% hits; AID 717, 2007; in the data active = activation above about 37%
CYP2C9 inhib: blockers of cytochrome P450 2C9 activity – biochemical, luminescence, ADME assay, primary screen. 96,000 compounds, 20% hits. inhibition, % at 5 µM. P11712. CYP2C9 Supersomes, luciferin-H conversion;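 active = blocking of liver enzyme CYP2C9 beyond about 50% at 5 µM, limit read from the data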
CYP2C19 activ: human CYP2C19 activators, primary screen, biochemical, luminescence; Cytochrome P450 2C19 (Homo sapiens), P33261; 96,000 tested, under 10 active; activation factor at 5 µM; recombinant CYP2C19, luciferin-H EGE luminescence; stronger effect = higher value; 0 = fully inhibited enzyme, 1 = untreated enzyme;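 active = activation factor of at least 2 at 5 µM in the primary screen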;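 note: 0 = wells with 2.5 mM tranylcypromine and 1 = vehicle-only wells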
CYP2C9 act: human CYP2C9 activators, primary screen, biochemical, luminescence. Cytochrome P450 2C9 (Homo sapiens), P11712. recombinant CYP2C9, luciferin-H conversion; stronger effect = higher value; factor 1 = untreated enzyme, 0 = blocked. activation factor at 5 µM. 96,000 compounds, 1.4% hits;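 active = activation factor of 2 or more for CYP2C9 at a 5 µM dose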;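 note: 0 = sulfaphenazole-blocked wells and 1 = vehicle-only wells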
sEH inhibitor: soluble epoxide hydrolase inhibitors, primary screen, biochemical, human sEH; inhibition, % at 2 µM; Bifunctional epoxide hydrolase 2 (Homo sapiens), P34913; recombinant human sEH enzymatic activity assay; 91,000 compounds, 0.34% hits; in the data active = inhibition above about 80%
CYP2C19 inhib: blockers of cytochrome P450 2C19 activity – biochemical, luminescence, ADME assay, primary screen. P33261. CYP2C19 Supersomes, luciferin-H EGE luminescence, 30 min. inhibition, % at 5 µM. 96,000 compounds, 21% hits;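 active = CYP2C19 inhibition above a set limit at 5 µM in the primary screen, cut at about 50% in these data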;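 note: plate controls were negative control wells for no effect and 2.5 mM tranylcypromine positive control for full effect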
Numbers without * were called inactive; . = no result shown. This is a sample that favours compounds with a hit; in the whole collection about 27% have one here.

SMILES	sEH act	CYP2C9 inhib	CYP2C19 activ	CYP2C9 act	sEH inhibitor	CYP2C19 inhib
Cc1ncc(N=Nc2ccc(F)cc2)c(-c2ccc(Cl)cc2)n1	-2	-6	1	1.1	3	3
O=C(Nc1ccnc(-c2cccnc2)n1)c1cccc(Cl)c1Cl	-7	24	0.5	0.8	6	51*
CC(=O)C1=C(C)Nc2ncnn2C1c1ccccc1Cl (stereo unspecified)	13	13	1	0.9	-15	4
Cc1nc([N+](=O)[O-])c(Br)n1CC(=O)c1ccc(Br)cc1	0	54*	0.8	0.5	-3	18
CCSc1nc2ccccc2n1CC(=O)N1CCCCC1	13	-4	0.8	1	-14	23
O=C(Nc1nc2ccccc2s1)C1CC(=O)N(c2ccc(Cl)cc2)C1 (stereo unspecified)	9	54*	0.8	0.5	-8	20
Cn1c(=O)c(-c2ccccc2)nn2c3ccccc3nc12	5	74*	0.4	0.3	-7	62*
CNc1nc(SCc2ccccc2)nc(N2CCOCC2)n1	5	47	0.3	0.5	-6	69*
COc1ccc(-c2noc(CCC(=O)Nc3ccc(C)c(C)c3)n2)cc1	-15	58*	0.6	0.4	17	39
CCOC(=O)c1ccc(NC(=O)NS(=O)(=O)c2ccc(C)cc2)cc1	-4	12	0.9	0.9	5	12
CCOc1cccc(-c2nn3c(-c4ccco4)nnc3s2)c1	-6	6	0.9	0.9	8	14
CCNc1nc(NC(C)C)nc(OCC)n1	-9	12	1	0.9	7	2
CCCNC(=O)CN(CCc1ccccc1)S(C)(=O)=O	-3	-9	0.2	1.1	5	76*
OC(COCc1ccc2c(c1)OCO2)CN1CCN(Cc2ccccc2)CC1 (stereo unspecified)	6	23	1.1	0.8	-4	-6
O=C(CN(c1ccc(F)cc1)S(=O)(=O)c1ccc2c(c1)OCCO2)NCc1cccnc1	12	84*	0.1	0.2	-12	94*
OC(COCc1ccccc1)CN1CCN(c2ccccc2F)CC1 (stereo unspecified)	-25	0	1	1	24	-2
COC(=O)c1ccccc1NC(=O)C1CC(=O)N(c2ccccc2)C1 (stereo unspecified)	8	8	0.8	0.9	-8	19
CCCc1nc2cc(CC(=O)OC)ccc2o1	10	1	0.8	1	-4	20
Cc1cc(C)nc(SCC(=O)Nc2ccc(S(=O)(=O)NCCO)cc2)n1	-6	15	1	0.9	5	0
CCOc1ccccc1C(=O)NC(C(=O)Nc1ccccc1N1CCOCC1)C(C)C (stereo unspecified)	.	73*	0.6	0.3	.	38
CCN(Cc1ccccc1)C(c1ccccn1)c1nnnn1C(C)(C)CC (stereo unspecified)	.	71*	0.1	0.3	.	86*
Cc1ccc(S(=O)(=O)C2(C(=O)N3CCCCC3C)CC2)cc1 (stereo unspecified)	9	7	0.3	0.9	-10	72*
COc1ccc(OCCCC(=O)Nc2ccc3c(c2)OCCO3)cc1	-36	86*	0.2	0.1	37	76*
CC1CCCC(C)N1C(=O)CN1C(=O)C(C)(C)Oc2ccc(C(=O)NC3CCCC3)cc21 (stereo unspecified)	13	-3	1.2	1	-15	-19
COC(=O)C(CC(=O)c1ccc(Br)cc1)n1ccnc1 (stereo unspecified)	8	81*	0	0.2	-8	96*
CC(=NCc1ccncc1)C1=C(O)c2ccccc2C1=O	-10	83*	0.3	0.2	10	65*
OC(Cn1cncn1)c1ccc(Cl)cc1Cl (stereo unspecified)	3	56*	0	0.4	-3	98*
COc1ccccc1OC(=O)C1CC(=O)N(c2ccc(Cl)cc2)C1 (stereo unspecified)	16	35	0.6	0.7	-22	44
OCC#CCSc1nnc(-c2ccc(Br)cc2)o1	5	24	0.4	0.8	-3	60*
